Peg3 imprint = induces erasure of genomic imprints in mouse ES cells | 0.02% of 110,000 active | Potency, µM (top dose mostly 60.7 µM), for the others: at the top dose activity change, positive = activation, most hits filed as activators | AID 1948 | mouse ES Peg3-LacZ reporter, beta-gal luminescence, 40 h
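Imprint erasure is scored as LacZ activity from the silenced maternal Peg3 allele in feeder-free female ES cells cultured 40 h with LIF. Luminescence is normalized to in-plate negative controls and fitted to the Hill equation.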
TSHR agonist = TSH receptor (human) agonism; HEK293-CNG-TSHR cells (CNG channel as cAMP sensor), membrane potential dye, cAMP; AID 926; 0.48% of 73,000 active; P16473; Potency, µM (titrated, usually from 57.1 µM), inactives show at the top dose activation, most hits filed as activators; active means well fitted activation curve with a large enough effect in the main read-out, with a control signal flat, not every such curve was filed as active; inconclusive means small, poorly fitted or top-dose-only effect, or a change in a side signal; inactive means no such curve, though single readings can be large or run the other way; % of control where 0% means no effect;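 further: the control signal comes from parental cells without the receptor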
Target sequence (P16473 whole entry, looked up): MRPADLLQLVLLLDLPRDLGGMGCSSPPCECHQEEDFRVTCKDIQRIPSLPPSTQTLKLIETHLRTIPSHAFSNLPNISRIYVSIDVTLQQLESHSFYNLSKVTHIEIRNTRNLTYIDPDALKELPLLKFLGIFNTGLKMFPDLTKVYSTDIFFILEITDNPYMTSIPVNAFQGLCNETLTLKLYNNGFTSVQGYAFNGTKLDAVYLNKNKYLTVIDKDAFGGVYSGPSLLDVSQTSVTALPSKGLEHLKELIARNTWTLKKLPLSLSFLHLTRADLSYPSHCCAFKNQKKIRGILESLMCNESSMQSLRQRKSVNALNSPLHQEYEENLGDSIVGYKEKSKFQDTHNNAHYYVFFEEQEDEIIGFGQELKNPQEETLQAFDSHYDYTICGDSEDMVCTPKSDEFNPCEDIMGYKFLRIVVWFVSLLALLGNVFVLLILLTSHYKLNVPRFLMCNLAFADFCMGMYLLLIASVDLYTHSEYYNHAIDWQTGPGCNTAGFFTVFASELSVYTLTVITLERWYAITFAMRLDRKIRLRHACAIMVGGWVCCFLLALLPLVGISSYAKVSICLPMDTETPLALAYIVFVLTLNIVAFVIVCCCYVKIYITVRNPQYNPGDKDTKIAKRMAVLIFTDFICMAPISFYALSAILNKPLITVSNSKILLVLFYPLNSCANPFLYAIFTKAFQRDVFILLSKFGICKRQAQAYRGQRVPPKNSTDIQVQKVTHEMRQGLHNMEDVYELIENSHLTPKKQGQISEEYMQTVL
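HEK 293 cells stably expressing TSHR and a modified CNG channel, with CNG-only parental cells as counterscreen, were preloaded 60 min at room temperature with membrane potential dye containing 100 uM RO 20-1724. Compound exposure was 30 min, and depolarization was read as fluorescence at 590 nm.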
HEK293 cAMP ctrl = parental HEK293 cAMP activation (counter-screen); parental HEK293 CNG cAMP sensor, membrane potential fluorescence; Potency, µM (highest dose often 57.1 µM), for the others: at the top dose activation, most hits filed as activators; 2.5% of 73,000 active; further: % of control where 0% means no effect; nearly all actives have a fitted effect of over 55% in size
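Parental HEK 293 cells stably expressing a cAMP-gated CNG channel were loaded with membrane potential dye containing 100 uM RO 20-1724 for 60 min. Compound added for 30 min; depolarization read as fluorescence intensity at 590 nm.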
An asterisk follows results filed as active; u = inconclusive; x = not tested or not shown; [ ] = dose if it differs, or a comment. Shown is part of a subset that was picked to be rich in hits. Unless noted, the call rests on the fitted dose curve; in most records, active means well fitted activation curve with a large enough effect; inconclusive means small, poorly fitted or top-dose-only effect; inactive means no such curve, though single readings can be large or run the other way. Potency means the concentration at half of the fitted maximal effect.

SMILES	Peg3 imprint	TSHR agonist	HEK293 cAMP ctrl
CS(=O)(=O)Nc1cccc(-c2nc(Nc3ccc(F)cc3)c3ccccc3n2)c1	-14.1%	25.1µM*	19.4%
O=c1[nH][nH]c(=S)c(=O)[nH]1	-7.7%[10.9 µM]	u	u
CC(C)c1ccc(C2Sc3ccccc3NC3=C2C(=O)c2ccccc23)cc1 (centres undefined)	-16.1%[10.9 µM]	x	x
Cc1nn(-c2ccccc2)c(OC(=O)c2ccccc2Br)c1S(=O)(=O)c1ccccc1	10.1%[10.9 µM]	x	x
CCOC(=O)c1cc(-c2ccc3c(c2)OCCO3)nc2c1c(C)nn2CCC#N	-17.4%	u	20µM*
CCOc1ccc(S(=O)(=O)n2c(C)nc3ccccc32)cc1	-24.2%	9.1%	13.3%
COc1ccc(NC(=O)CCc2c(C)nn(-c3ccc(N4CCOCC4)nn3)c2C)cc1Cl	-16.2%[10.9 µM]	x	x
COc1ccccc1-c1ccc2ncnc(NCc3cnc(C)cn3)c2c1	-21.7%	u	25.1µM*
CCNc1ccc(S(=O)(=O)C(F)(F)F)cc1NC(=O)C12CCC(CC1)C2	9.0%	u	15.8µM*
Cc1ccc(S(=O)(=O)Cc2ccc(C(=O)NCc3ccc4c(c3)OCO4)o2)cc1	-16.5%	7.9%	16.3%
CCOC(=O)C1CCN(C(=O)Cn2ncc3c4ccccc4n(Cc4ccccc4F)c3c2=O)CC1	1.6%[10.9 µM]	x	x
CCOc1ccc(Cn2c(CNS(=O)(=O)c3ccc(Cl)s3)nc3cccnc32)cc1	-6.3%[10.9 µM]	x	x
COc1ccc2c(c1OC)OCC(c1ccc(OC)c(OC)c1OC)C2 (centres undefined)	3.3%	x	x
c1coc(Cn2nnnc2CN2CCN(C3CCCC3)CC2)c1	6.4%	u	u
COc1ccc(-n2c(-c3ccco3)nc3c(cnn3-c3ccc(Cl)cc3)c2=O)cc1	-12.3%[10.9 µM]	x	x
COC(=O)CS(=O)(=O)c1nc2ccccc2nc1N1CCCCC1	-9.0%[10.9 µM]	x	x
Cc1cc(C)c(C)c(OCC(=O)NCc2nc(-c3ccccc3)no2)c1	-12.0%	u	u
COc1ccc2c(c1)c(CC(=O)OCC(=O)O)c(C)n2C(=O)c1ccc(Cl)cc1	-8.6%	-11.0%[25.6 µM]	-2.5%[25.6 µM]
Cn1c2ccccc2c2cnn(CC(=O)Nc3ccccc3C(F)(F)F)c(=O)c21	-10.5%[10.9 µM]	x	x
COc1ccccc1N1CCN(C(=O)CSc2nc3ccccc3nc2Cc2ccc(F)cc2)CC1	2.0%[10.9 µM]	x	x
CCOc1ccccc1C(=O)Nc1cc(Cl)ccc1O	-33.1%	u	-33.1%
O=C(O)CSc1nnc(-c2ccccc2O)n1Cc1ccccc1	0.9%	0.6%	-6.0%
COc1ccc(OCc2nn3c(-c4cccc(OC)c4)nnc3s2)cc1	-2.9%	u	u
Clc1ccc(OCc2nn3c(-c4ccco4)nnc3s2)cc1	-7.5%	u	u
O=C(NCc1noc2ccccc12)N1CCN(c2ccccc2)CC1	-16.9%[10.9 µM]	x	x
SMILES	Peg3 imprint	TSHR agonist	HEK293 cAMP ctrl
CC(=O)c1sc(NC(=O)C2(F)C(F)(F)C(F)(F)C(F)(F)C(F)(F)C2(F)F)nc1C	-28.9%	u	12.6µM*
COc1ccc(CCNC(=O)c2ccc3c(c2)CCN3S(C)(=O)=O)cc1OC	6.7%[10.9 µM]	x	x
CCCN(C(=O)c1cc(S(=O)(=O)N2CCc3ccccc32)cn1C)c1ccc(OCC)cc1	-13.8%[10.9 µM]	x	x
Cc1cc(C)n(-c2nnc(C)n2/N=C/c2cc(Br)ccc2OCc2ccccc2)n1	-30.9%	u	3.16µM*
CCc1nc(N2CCCCC2)c2oc3ccccc3c2n1	-15.4%	u	25.1µM*
O=C(O)CSc1nnc(CNc2ccc(Cl)cc2)n1Cc1ccccc1	x	u	31.6µM*
COC(=O)[C@@]1(Cc2ccc(OC)cc2)[C@H]2c3cc(C(=O)N(C)C)n(Cc4ccc(C)o4)c3C[C@H]2CN1C(=O)c1ccccc1	-28.8%	u	15.8µM*
CC1CCC(Nc2nc3c(-c4ccc(Cl)cc4)nnn3c3ccccc23)CC1 (centres undefined)	14.5%[10.9 µM]	x	x
Cc1ccc2c3c(c(SCC(=O)Nc4nonc4C)nc2c1)CCCC3	-2.9%	u	7.94µM*
COc1cccc(OC)c1Cn1nnc2c(=O)[nH]c(C3CCN(C(=O)c4ccccc4)CC3)nc21	-7.8%[10.9 µM]	x	x
CCOc1c(Br)cc(C2CC(=O)Nc3cc4c(cc32)OCO4)cc1OC (centres undefined)	-26.1%[10.9 µM]	x	x
O=C(NCCc1ccc(Cl)cc1)c1nnc(Cc2ccc(F)cc2)o1	-2.2%[10.9 µM]	x	x
COc1ccc(/C=N/n2c(SC)nnc2-c2ccccc2)cc1C	-21.4%	u	25.1µM*
COc1ccc(CCNC(=O)c2nc(SCc3ccc(C)cc3)ncc2Cl)cc1OC	-13.5%[10.9 µM]	x	x
O=C(c1cccc(F)c1)N1CCC2(CC1)CCN(c1ncccn1)CC2	x	15.7%	16.6%
COC(=O)c1ccc(C(/C=C/[C@@H](C)C(=O)N(C)Cc2ccccc2)NC(=O)OCc2ccccc2)cc1 (some centres undefined)	-15.9%	u	u
N#CCCn1c(=O)c(-c2ccccc2)nc2cnc(Oc3cccc(Cl)c3)nc21	x	9.9%	-12.3%
CC(Sc1ncc(C#N)c(N)n1)C(=O)Nc1ccccc1 (centres undefined)	x	u	31.6µM*
CSc1nnc2c3ccccc3n(Cc3ccccc3)c2n1	18.4%	u	20µM*
CCC(C)(C)n1nnnc1CN(Cc1cc2cc(OC)ccc2[nH]c1=O)C1CCCC1	-13.4%	u	20µM*
COCCn1c(C(=O)N2CCCC2)cc2c1C[C@H]1CN(C(=O)c3ccccc3)[C@@](Cc3ccc(OC)cc3)(C(=O)OC)[C@@H]21	-8.0%	u	u
O=c1c(-c2ccccc2)nc2cnc(N3CCOCC3)nc2n1CCc1ccccc1	1.6%	0.2%	14.0%
CCCC(c1nnnn1C(C)(C)CC)N1CCN(C2CCCC2)CC1 (centres undefined)	-11.8%	u	1µM*
COc1ccc(S(=O)(=O)NCc2nc(-c3ccccc3)no2)cc1	-7.3%[10.9 µM]	x	x
COc1ccccc1NC(=O)c1ccccc1NC(=O)c1ccccc1	-5.0%[10.9 µM]	x	x
c1ccc(-n2cccc2CNC2CCCCC2)cc1	-8.9%	u	25.1µM*
CCc1c(C)nc2nncn2c1Nc1ccc(C)c(F)c1	-9.5%[10.9 µM]	x	x
O=C(Nc1ccc(Cl)cc1)N1CCN(c2ccc3nnc(-c4ccc(F)cc4)n3n2)CC1	-20.0%[10.9 µM]	u	25.1µM*
